# Measured values published in ChEMBL document CHEMBL3988442, “University of Dundee, Small-Polar-MMV Screening Library” (2021).
# The campaign covered roughly 48,000 compounds. About 13,000 (27%) showed an effect of 50% or more. This is one part of the list.
# Tested on: Wolbachia pipientis
# Experiment: Anti-Wolbachia Cell-Based Screen
# Assay type: functional
# Set-up: scale not given: in the data most compounds retested in dose-response had high values
# Conditions: 5 µM
row,Structure (SMILES),Percent Effect
1,CN(C)C(CNC(=O)c1cccc(-n2cnnn2)c1)c1ccccc1Cl (centres undefined),-8.623%
2,CCN1CCC(CC(=O)NCC(O)c2ccc3ccccc3c2)CC1 (centres undefined),-0.749%
3,CC(C)(N)c1nc(C(F)F)cc(=O)[nH]1.Cl,0.5685%
4,CC(C)C1COC2(CCN(Cc3ccco3)CC2)C1.O=C(O)C(F)(F)F (centres undefined),8.563%
5,COCCO[C@H]1CCN(Cc2cnn(C)c2)[C@H]1Cc1cccnc1,86.22%
6,CSCCC(NC(=O)c1ccc2ccccc2n1)C(=O)N(C)C (centres undefined),-7.928%
7,Cc1cc(C(=O)N2CCCC2)ccc1NCc1nc(CC(C)C)no1,81.12%
8,CCN1CC(C(=O)N2CCN(c3cnn(C)c(=O)c3)CC2)CCC1=O (centres undefined),2.003%
9,CCc1cc(N2CCN(C(C)=O)CC2)n2nc(C)c(C)c2n1,-3.628%
10,Cc1ncsc1CCC(=O)N1CCN(CCn2cncn2)CC1,-30.48%
11,CC(=O)NC1CCCN(C(=O)NCc2cccnc2-n2cccn2)C1 (centres undefined),-5.614%
12,CCN(C(=O)CN1CCCC1c1ccc(OC)cc1)c1ccccc1C (centres undefined),3.108%
13,O=C(c1cnc2n1CCCC2)N1CCCC1,17.49%
14,Cc1cn2c(CN(C)C(=O)c3ncoc3C)c(C)nc2s1,-12.17%
15,CN(C)C(=O)CNC(=O)c1cc2c(s1)CCN2S(C)(=O)=O,110.9%
16,Cc1csc(N2CCC(CCN3CCCC3=O)CC2)n1,99.55%
17,COC1CN(C(=O)NCC(N)=O)CCC(=O)N(C)c2ccccc21 (centres undefined),111.8%
18,Cc1cc(CNC(=O)c2cn(CCC3CCCCN3)nn2)on1 (centres undefined),-16.72%
19,Cc1ccc(S(=O)(=O)N2CCn3nc(C)nc3C2)c(Cl)c1,0.9769%
20,Cc1cnn(CC2CCCN2CC(=O)Nc2nncs2)c1 (centres undefined),1.96%
21,CCc1cc(CNC(=O)NCC(c2ccco2)N2CCCC2)[nH]n1 (centres undefined),-1.193%
22,CC(C)n1[nH]c(=O)c2c1NC(=O)CC2C1CCCCC1 (centres undefined),0.5792%
23,C[C@@H](NC(=O)c1cccnc1)c1onc(-c2ccccc2)c1C(=O)O,-0.5339%
24,Cc1cc(CN2CCC(N(C)Cc3nnc(C4CC4)n3C)C2)on1 (centres undefined),124.1%
25,Cc1ccc(S(=O)(=O)NC[C@H]2OC[C@@H](NCc3cccs3)[C@@H]2O)cc1,7.979%
26,Cc1ccccc1OC1CCN(C(=O)c2c[nH]c(=O)[nH]c2=O)CC1,25.29%
27,Cc1cccnc1[C@]1(O)CC[C@H]2CN(Cc3cccc(Cl)c3Cl)C[C@H]21.O=C(O)CC(O)(CC(=O)O)C(=O)O,135.1%
28,O=C(c1ncccc1O)N1CCc2c(nc(-c3ccncc3)[nH]c2=O)C1,-0.3257%
29,CC(C)(C)c1coc([C@@H]2COCCN2Cc2csnn2)n1,-9.121%
